The campaign covered roughly 320,000 compounds. About 3,300 (1%) were called active. The list comes from a sample in which actives are over-represented; it also holds similar structures and randomly drawn compounds. Unmarked numbers belong to inactive results.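 How the source made its calls: active means every valid replicate shows activation above 250% relative to neutral control wells; inactive means the rest, any valid replicate at or below 250%.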

A short description of this test: yeast Mot1-301 growth rescue at high temperature, primary screen, SUMOylation pathway inhibitor project, S. cerevisiae, ATP luminescence, 38.5C (AID 2716).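 Further: OY570 slx delta 5 strain wells were the positive control but not used for scaling.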 The conditions noted are these: S. cerevisiae Mot1-301 growth rescue, at 18.8 µM, hits give high values, percent above DMSO median, 100 means doubled.
Regarding `COc1ccnc2c1c(=O)n(Cc1cccc(F)c1)c(=O)n2C`, the growth rescue was 95.4%. Take `Cc1cccc(C)c1NC(=O)C(c1ccccc1)N1CC(=O)Nc2ccccc21` (stereo not given): the growth rescue is 8.11%. As for `COCCn1c(CN2CCC(Cc3ccccc3)CC2)nc2c1c(=O)n(C)c(=O)n2C`, the figure is -13.7%; as for `CCc1cccc(NC(=O)C2CCCN(S(=O)(=O)c3ccc4[nH]c(=O)ccc4c3)C2)c1` (stereo not given), -9.11%; as for `CCN(CC)C(=O)C(=O)Nc1cccc(Br)c1`, 1.06%. For `CCC1(CC)NC(=O)N(CC(=O)OCC(=O)NC(=O)c2ccccc2)C1=O` the value was 663% (active); for `CC(C)n1c(NCc2c[nH]c3ccccc23)nc2ccccc21`, 5.8%; for `CCOC(=O)C1CCc2nc3ccccc3c(=O)n21` (stereo not given), 141%. For `O=C(CNS(=O)(=O)c1ccc(Br)s1)NCc1ccc2c(c1)OCO2` the value was 17.3%; for `Cc1cc(C)cc(C(=O)NC(CC(N)=O)c2ccc(N3CCC(N4CCCCC4)CC3)c([N+](=O)[O-])c2)c1` (stereo not given), 855% (active).

With `CCCCN(C1CCS(=O)(=O)C1)S(=O)(=O)c1ccc(C(C)C)cc1` (stereo not given), the growth rescue was 1.38%.

`COc1ccc(OCC(=O)N2CCN(C(=O)COc3ccccc3)CC2)cc1`: the growth rescue is -6.56%. As for `O=C(O)CSC(NC(=O)c1cccnc1)(C(F)(F)F)C(F)(F)F`, the figure is -13.2%. As for `S=C(c1ccc(-c2ccccc2)o1)N1CCCCC1`, the growth rescue is 32.2%.

Regarding `O=C(CSCc1ccc(Cl)cc1)N1CCCCC1`, the growth rescue is 1570% (active). `NC(=O)c1cc(S(=O)(=O)N2CCCC2)ccc1OCc1ccc(F)cc1`: the growth rescue is 359% (active). As for `CC(CN1CCCCC1)c1ccccc1` (stereo not given), the figure is 7.87%. As for `Cc1ccc(Nc2nc(CSc3nnnn3-c3ccccc3)cc(=O)[nH]2)cc1`, the growth rescue is 3.22%. For the compound `CCCCn1c(-c2cccc(C)c2)nc2cc3[nH]c(=O)c(C(C)C)nc3cc21`, the growth rescue was -29.3%. As for `COc1ccc(OC)c(CNC(=O)c2cc(=O)[nH]c3ccc(S(=O)(=O)N4CCCC4)cc23)c1`, the growth rescue is 46.7%. For the compound `CCc1ccccc1NC1c2ccccc2C(=O)N1c1cccnc1` (stereo not given), the growth rescue was 462% (active). As for `CCOC(=O)C1=C(C)NC(C)=C(C(=O)OCC)C1C1=COCCO1`, the growth rescue is -16.1%. Regarding `CC(=O)c1cc(CN2CCC(n3nccc3NC(=O)c3ccccc3Cl)CC2)cs1`, the growth rescue is 13.8%. As for `N#Cc1c(-c2ccccc2)nc(SCc2ccc([N+](=O)[O-])cc2)[nH]c1=O`, the figure is 10.6%; as for `Cc1cn(C)c(=O)n(C)c1=O`, 274%; as for `Cc1ccc2c(c1)N(CC(=O)N1CCOCC1)C(=O)CO2`, 4.76%.

As for `O=C1CC2(CCCCC2)Oc2ccc(OCC(=O)N3CCOCC3)cc21`, the growth rescue is -29.5%. As for `O=C(/C=C/c1cnc2ccccc2n1)NC1CCCCCC1`, the growth rescue is 26.5%. With `C/[N+]([O-])=C\c1ccc([N+](=O)[O-])o1`, the growth rescue is 330% (active). In the case of `N/C(=N\OC(=O)Nc1ccccc1)c1ccno1`, the growth rescue was 4.96%. For `O=C(CNC(c1ccccc1)c1ccccc1)Nc1ccc(F)cc1` the value was 14.1%.

As to `CC(=O)Nc1ccc(/C(C)=N/NC(=O)CN(c2ccccc2Br)S(C)(=O)=O)cc1`, the growth rescue is -7.93%. For `CC(=O)c1ccc(S(=O)(=O)N2CCC(Oc3ccc(-n4cnnn4)cc3)CC2)cc1` the value was -5.14%; for `CC1=NC2(CCCc3c2no[n+]3[O-])N(O)C1(C)C` (stereo not given), 465% (active). Take `Cc1nnc(NC(=O)Cn2c(=O)sc3ccccc32)s1`: the growth rescue is 0.0426%. Consider `Cc1ccc(O)c(CNc2nc3ccccc3n2C)c1`, for which the growth rescue is 913% (active). Take `O=S(=O)(NCC1OCCc2ccccc21)c1ccccc1` (stereo not given): the growth rescue is -12.3%.

As for `CCOc1cc2[nH]c(=S)n(Cc3ccc(C(=O)N4CCN(C)CC4)cc3)c(=O)c2cc1OCC`, the growth rescue is -1.75%.

Take `O=C(CNS(=O)(=O)c1ccccc1)NCC(=O)OCc1ccccc1F`: the growth rescue was -4.19%. Consider `CCCCCCCCCCCCN1[C@@H](CC(C)=O)c2cc(F)cc(F)c2S1(=O)=O`, for which the growth rescue was -17.6%. In the case of `Cc1cc(Br)ccc1NC(=O)c1cnc(N2CCN(c3ccccn3)CC2)c2ccccc12`, the growth rescue was 1030% (active). Consider `Cn1c(=O)n(C)c2cc(C(=O)Nc3ccc(Br)cc3)ccc21`, for which the growth rescue was 15%. For `COc1cccc2cc(C(=O)N(C)C)c(=O)oc12` the value was 0.334%; for `Cc1cc(OC(C)C(=O)Nc2ccc(S(=O)(=O)Nc3onc(C)c3C)cc2)cc(C)c1Cl` (stereo not given), -7.5%; for `CCN(CC)CCNCc1ccc(OCc2ccc(Cl)nc2)c(OC)c1`, -8.12%. As for `COc1cc(NC(=O)C2=CC(c3ccco3)=NS(=O)(=O)N2C)cc(OC)c1OC`, the figure is 446% (active); as for `COc1ccc(N2C(=O)CC(Sc3n[nH]c(-c4ccc(C)cc4)n3)C2=O)cc1` (stereo not given), 257%; as for `O=C(O)c1cnn2c(C(F)(F)F)cc(-c3ccccc3)nc12`, 310% (active). Take `CC(C)c1cc(C(=O)O)n[nH]1`: the growth rescue was -2.94%. Consider `Cc1ccc(C(C(=O)NC2CCCCC2)N(C(=O)c2csnn2)C2CC2)o1` (stereo not given), for which the growth rescue is -6.5%. With `CCOc1cnc(-c2c(-c3ccccc3Cl)noc2C)o1`, the growth rescue is 675% (active). In the case of `COc1cc(OC)cc(C(=O)Nc2nnc(SCC(=O)NCC3CCCO3)s2)c1` (stereo not given), the growth rescue is -5.99%. With `Cn1c(C(=O)NCCCN2CCN(c3cccc(Cl)c3)CC2)cc2c(=O)n(C)c3ccccc3c21`, the growth rescue is -12.4%.

`O=C(Nc1ccc(-n2ccnc2P(=O)(O)c2ccccc2)cc1)c1ccccc1Br`: the growth rescue is 46.7%. With `CCCCc1nccn1CCn1ccnc1CCCC`, the growth rescue was 1.48%. As for `COc1ccc(C(C)=O)cc1CN1C(=O)NC2(CCCCC2C)C1=O` (stereo not given), the growth rescue is 115%. Regarding `O=C1CC(Sc2ncn[nH]2)C(=O)N1c1ccccc1` (stereo not given), the growth rescue is -26.4%.

As to `Cc1ccc(NC(=O)Nc2cccnc2)cc1`, the growth rescue was -4.18%. Regarding `Cc1ccnc(N2C(=O)c3ccccc3C2Nc2ccc3c(c2)OCCO3)c1` (stereo not given), the growth rescue is -14%. With `CCOC(=O)C1CCCN(C(=O)c2ccc(C)c(S(=O)(=O)N3CCCCC3)c2)C1` (stereo not given), the growth rescue is -5.7%. For `CC(C)n1c(O)c(N=Nc2ccccn2)c2ccccc21`, the growth rescue is 421% (active). Consider `Cc1cc(=O)oc2c1c(C)nn2-c1ccc(Cl)cc1`, for which the growth rescue is -9.75%.

As to `Cc1cccc(NC(=O)c2ccc3c(=O)n(CC4CCCO4)c(=S)[nH]c3c2)c1` (stereo not given), the growth rescue is -20.5%.

Turning to `Fc1ccc2cnc(-c3ccccc3)cc2c1`, the growth rescue was 110%. As for `Cc1ccc(NC(=O)[C@H](Cc2ccccc2)NC(=O)C2CCNCC2)cc1`, the growth rescue was 2.72%. For the compound `COc1ccc(N2CCN(C(=O)COC(=O)c3cccc(S(=O)(=O)Nc4ccccc4OC)c3)CC2)cc1`, the growth rescue is -0.984%.

In the case of `O=C(OC1CCCCC1=O)c1cccc(S(=O)(=O)NCc2ccccc2)c1` (stereo not given), the growth rescue is 12.9%. Regarding `CCc1nn(-c2cc(Oc3cccc4ccccc34)nc(-c3ccccc3)n2)c(N)c1C#N`, the growth rescue is 20.3%. As for `Cc1ccc(S(=O)(=O)NC2CCCCCC2)cc1`, the figure is 297% (active). In the case of `CC(NC(=O)c1ccc(Cl)cc1)C(=O)N1CCCCC1` (stereo not given), the growth rescue is 434% (active). Turning to `COc1ccc(N2CCN(C3CC(=O)N(c4ccc5c(c4)OCCO5)C3=O)CC2)cc1` (stereo not given), the growth rescue was 21.5%. Regarding `COc1ccc(CCNC(=O)CC2SC(=Nc3cc(C)cc(C)c3)NC2=O)cc1OC` (stereo not given), the growth rescue is 308%.

With `CCOC(=O)C1(Cc2cccc(OC)c2)CCCN(C(=O)CCSC)C1` (stereo not given), the growth rescue was -10.8%.

Regarding `CCN1CCN(C(=O)N(Cc2ccc(Cl)cc2)S(=O)(=O)c2ccc(C)cc2)CC1`, the growth rescue is 2.05%. Turning to `O=C1CCC(=O)N1CCOP1(=O)COc2ccccc2OC1`, the growth rescue was 402% (active). As to `CCCc1[nH]nc2c1C(C1CC=CCC1)C(C#N)=C(N)O2` (stereo not given), the growth rescue was 4.92%.

As to `CN(C(=O)COC(=O)Cc1ccccc1[N+](=O)[O-])C1CCS(=O)(=O)C1` (stereo not given), the growth rescue is -6.84%. Consider `COc1ccc(/C=N/NC(=O)Cn2cc(C(F)(F)F)ccc2=O)cc1`, for which the growth rescue was 0.303%. With `COc1ccccc1-c1nn(Cc2ccccc2)cc1C(=O)N1CCN(c2ncccn2)CC1`, the growth rescue is -5.43%. Take `CCC1(CC)NC(=O)N(CC(=O)OCC(=O)Nc2ccc(C(F)(F)F)cc2)C1=O`: the growth rescue is 154%.

As for `CN1CCN(C(=O)C2C3C=CC(C3)C2C(=O)O)CC1` (stereo not given), the growth rescue is 0.946%. Turning to `COc1ccc(CCNC(=O)C(=O)NCC2OCCN2S(=O)(=O)c2ccc(OC)c(C)c2)cc1` (stereo not given), the growth rescue was 0.71%. For `COc1ccc(N2CC(C(=O)NCCS(=O)(=O)N3CCN(c4ccccc4)CC3)CC2=O)cc1` (stereo not given) the value was 3.93%; for `COC(=O)c1ccc(OC(=O)c2nn(C)cc2Cl)c(OC)c1`, -16.8%. In the case of `Cc1cc(S(=O)(=O)c2cc3ccc(O)c(C)c3oc2=O)ccc1F`, the growth rescue was 2.17%. `CC(=C/c1ccccc1)/C=N/NC(=O)c1cc(C)oc1C`: the growth rescue was 2.01%.

In the case of `O=C1CC2(CCN(C(=O)COc3ccc(F)cc3)CC2)Oc2ccccc21`, the growth rescue is 269% (active). For the compound `CC(C)c1cc(C(=O)N/N=C/C(Br)=C/c2ccccc2)n[nH]1`, the growth rescue is 457% (active).

As for `O=C(OC1CCOC1=O)c1cccc(S(=O)(=O)Nc2ccc(F)cc2)c1` (stereo not given), the growth rescue is 535% (active). For `COc1ccc(NC(=O)CSc2nnc(-c3cccs3)n2Cc2ccco2)cc1OC` the value was 22.9%; for `COc1cc(-c2nc(S(=O)(=O)c3ccc(Cl)cc3)c(N(C)C)o2)cc(OC)c1OC`, 9.48%.

For `CCCCNS(=O)(=O)c1ccc(S(=O)(=O)n2cnc3ccccc32)cc1`, the growth rescue is -2.08%. `COc1ccc(NS(=O)(=O)c2ccc(C(=O)Nc3c(C)n(C)n(-c4ccccc4)c3=O)cc2)cc1`: the growth rescue was -8.97%. For `O=C(COC(=O)c1ccc(N2CCCC2=O)cc1)c1ccc(OC(F)F)cc1`, the growth rescue is -26.3%. For `Cn1c(NC(=O)c2ccccc2)nc2ccccc21` the value was 4%.
